# Screens from PubChem BioAssay.
# DENV2 CPE: protects cells from dengue virus 2 cytopathic effect; 350,000 tested, 1.7% active; DENV2-infected cells, cytopathic effect rescue, plate reader; CPE inhibition, % at 9.99 µM; in the data active means CPE inhibition above about 20%, passing the limit was not always enough; tested in BHK-21 cells
# C2C12 statin: protects C2C12 myotubes from simvastatin toxicity; ATP luminescence, 48 h; scaled: DMSO 0, geranylgeraniol control 100; rescue of ATP level, % at 7.49 µM; 330,000 tested, 0.78% active;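 active means mean ATP rescue above about 67%, or every replicate alone reaching that limit, limit read from the data, passing the limit was not always enough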;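 further: myotubes were challenged with 10 µM simvastatin during compound exposure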
# miR122 inh: inhibitors of miR-122 in Huh7 cells; Huh7 miR-122 Renilla luciferase sensor, 48 h; neutral wells = 0, positive control = 100; 340,000 tested, 0.3% active; AID 602342; activation (reporter increase), % at 12.5 µM;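 active means mean replicate activation score at least 90 and every replicate individually at or above 90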;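 further: higher luciferase means less miR-122 activity so hits act as miR-122 inhibitors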
# PvdQ inh: P. aeruginosa PvdQ acylase inhibition; purified PvdQ acylase, fluorescence plate reader; inhibition, % at 10 µM; 340,000 tested, 0.063% active; AID 488965; in the data active means inhibition above about 30%, passing the limit was not always enough
# PGC1a acetyl inh: PGC1a acetylation modulation, inhibitor mode. U2OS PGC1a acetylation, AlphaScreen anti-acetyl-lysine; with virally co-expressed GCN5 acetyltransferase. inhibition, % at 15.6 µM. 350,000 tested, 0.17% active;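 active means every replicate shows inhibition of at least 40%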
# Numbers stand for hits; i = inactive; ? = inconclusive; nt = no result shown. The list is not random: actives were taken first. Their share in the collection is about 2.2%.
SMILES,DENV2 CPE,C2C12 statin,miR122 inh,PvdQ inh,PGC1a acetyl inh
CCc1cnc(N2[C@H](C#N)[C@H](c3ccc(-c4cccc(F)c4)cc3)[C@@H]2CO)s1,i,i,nt,nt,i
COc1cc(NC(=O)NCc2ccco2)ccc1-c1ccc(NC(=O)NCc2ccco2)cc1OC,i,i,i,i,48
C[C@H](CO)N1C[C@H](C)[C@@H](CN(C)Cc2ccc(C(=O)Nc3ccccc3N)cc2)Oc2ccc(NC(=O)C3CC3)cc2CC1=O,i,i,i,nt,i
C[C@@H]1CCCCO[C@H](CN(C)C(=O)Nc2ccc(C(F)(F)F)cc2)[C@H](C)CN([C@H](C)CO)C(=O)c2cc(NS(=O)(=O)c3ccccc3)ccc2O1,77.3,nt,i,nt,i
COCCNC(=O)Nc1ccc2nc(-c3cccs3)c(-c3cccs3)nc2c1,nt,125.0,i,i,i
CNC[C@H]1Oc2cc(-c3cccnc3)ccc2S(=O)(=O)N([C@@H](C)CO)C[C@@H]1C,i,i,i,nt,i
C[C@H](CO)N1C[C@H](C)[C@@H](CN(C)CC2CC2)Oc2ccc(NC(=O)CCCCCC(=O)Nc3ccccc3N)cc2CC1=O,i,nt,nt,nt,i
CN1[C@@H]2Cn3c(ccc(-c4ccncc4)c3=O)[C@H]1[C@@H](C(=O)N1CCC(Cc3ccccc3)CC1)[C@@H]2CO,i,i,nt,nt,nt
O=C(COC(=O)CN1C(=O)NC2(CCCC2)C1=O)Nc1ccccc1C(F)(F)F,i,i,nt,i,nt
Cc1cccc(Nc2nc(N)nc(CN3CCN(c4ccccc4F)CC3)n2)c1,nt,81,i,i,i
CO[C@H]1CN(C)C(=O)c2ccc(NC(=O)NC(C)C)cc2OC[C@H](C)N(Cc2ccc(-c3ccccn3)cc2)C[C@@H]1C,i,nt,nt,nt,i
N#C[C@@H]1[C@@H](c2ccccc2C2=CCCC2)[C@H](CO)N1C(=O)Cc1ccncc1,29,nt,nt,nt,i
O=C(C[C@H]1CC[C@@H]2[C@H](COC[C@H](O)CN2S(=O)(=O)c2cccc(Cl)c2)O1)N1CCOCC1,21,i,i,nt,i
COc1ccc(C(=O)N2CCCCC2c2cc(C(=O)NCc3cccnc3)no2)cc1 (stereo not given),33,i,i,nt,i
Oc1ccccc1/C=N/NC(=S)NCCc1ccccc1,i,i,i,i,i
COCCNC(=O)C[C@@H]1C=C[C@H](NC(=O)NC2CCCC2)[C@@H](CO)O1,i,i,nt,nt,i
CN1C(=O)c2cccc3c(S(=O)(=O)NCc4ccco4)ccc1c23,nt,110,i,i,i
Cc1sc2nc3ccc(N4CCCCC4)nn3c(=O)c2c1C,nt,113,i,i,i
Cc1noc(C)c1NC(=O)Nc1ccc2c(c1)C(=O)N([C@H](C)CO)C[C@@H](C)[C@H](CN(C)S(=O)(=O)c1ccc(F)cc1)O2,86.4,i,i,nt,i
COc1cc(SC)ccc1C(=O)Nc1ccccc1C#N,nt,98.7,i,i,i
Cc1nn(C)cc1/C=N/n1nnnc1N,nt,107.0,i,i,i
O=C1N=C(N2CCc3ccccc3C2)S/C1=C\c1cccc(O)c1,nt,nt,108.9,i,i
CC1(C)NC(=O)N(CNc2cc(Cl)ccc2Cl)C1=O,nt,99.9,i,i,i
C[C@H](CO)N1C[C@H](C)[C@H](CN(C)Cc2ccc3c(c2)OCO3)Oc2ccc(NC(=O)CCCCCC(=O)Nc3ccccc3N)cc2CC1=O,25,103,i,nt,i
O=C(C[C@H]1C[C@@H]2c3cc(NC(=O)Nc4ccccc4F)ccc3O[C@@H]2[C@@H](CO)O1)NC1CCCC1,22.9,i,i,nt,i
SMILES,DENV2 CPE,C2C12 statin,miR122 inh,PvdQ inh,PGC1a acetyl inh
COc1ccccc1CN1CCNC(=O)C1CC(=O)NCC1CCOCC1 (stereo not given),i,nt,nt,i,i
O=[N+]([O-])c1cc([N+](=O)[O-])c(Oc2cc(Cl)cc(Cl)c2)cc1NN1CCCCC1,?,i,i,i,i
CC1(C)CC2CC(C)(CN2S(=O)(=O)c2ccc(C(=O)Nc3ccc(S(=O)(=O)N4CCOCC4)cc3)cc2)C1 (stereo not given),i,nt,nt,i,nt
CCc1ccc(NC(=O)C2CC(=O)N=C(N)S2)cc1 (stereo not given),nt,i,i,i,i
C[C@@H]1CN([C@@H](C)CO)S(=O)(=O)c2ccc(/C=C/c3ccccc3)cc2O[C@H]1CN(C)C(=O)c1ccncc1,41,i,i,nt,i
CO[C@H]1CN(C)C(=O)c2cccc(C#N)c2OC[C@H]2O[C@H](CC[C@@H]2OC)CCN(C)C(=O)[C@H]1C,i,i,nt,nt,i
C[C@H](CO)N1C[C@H](C)[C@H](CN(C)C(=O)NC2CCCCC2)OCCCC[C@H](C)Oc2ccc(NS(=O)(=O)c3cn(C)cn3)cc2C1=O,nt,i,i,nt,nt
C[C@@H]1CN([C@@H](C)CO)C(=O)c2cc(NC(=O)c3ccccc3)ccc2O[C@@H](C)CCCCO[C@@H]1CN(C)C(=O)CCC(F)(F)F,29,nt,i,nt,i
COc1ccc(NC(=O)Nc2cccc3c2O[C@H](CN(C)Cc2ccc(C(F)(F)F)cc2)[C@@H](C)CN([C@H](C)CO)C3=O)cc1,22,i,i,nt,i
CC(=O)N(C)C[C@H]1Oc2cc(-c3cncnc3)ccc2S(=O)(=O)N([C@@H](C)CO)C[C@@H]1C,i,i,i,nt,i
C[C@H](CO)N1C[C@H](C)[C@@H](CN(C)C(=O)Nc2ccc(C(F)(F)F)cc2)Oc2ncc(-c3cccnc3)cc2C1=O,30,i,i,nt,i
COc1ccc(C(=O)NN2C(=S)N(c3ccc(OC)cc3)C(=O)C2CC(N)=O)cc1 (stereo not given),i,nt,nt,i,nt
COc1ccc(S(=O)(=O)NCc2ccco2)c2ccccc12,i,i,96,i,i
COc1ccc(NC(=O)N(C)C[C@@H]2Oc3ccc(NS(=O)(=O)c4ccc(OC)cc4)cc3CC(=O)N([C@@H](C)CO)C[C@H]2C)cc1,i,i,i,nt,i
COc1ccc(S(=O)(=O)N2CCCCCC2)cc1C(=O)N(C)Cc1ccc(C(C)(C)C)cc1,59,i,i,i,i
